From ChEMBL document CHEMBL4513216, “Probing the Open Global Health Chemical Diversity Library for Multistage-Active Starting Points for Next-Generation Antimalarials” (ACS Infect Dis, 2020)
The whole screen tested about 69,000 compounds, of which about 8,600 (12%) showed an effect of 50% or more. The entries come from a sample that favours strong results as a whole.

These molecules were tested on Plasmodium berghei (assay: Screen against P. berghei liver stage (PbLuc), transformed with Luciferase, at 10uM). Settings: tested at 10 uM.
Assay type: functional, HepG2

| SMILES | INHIBITION [%] |
| --- | --- |
| Cc1c[nH]nc1C1CN(c2ncccn2)CCO1 (centres undefined) | 14.575 |
| O=C(CSc1ccc(F)cc1F)NS(=O)(=O)c1ccc2c(c1)OCCO2 | -16.45 |
| COCCCC1(CO)CCCN(CCOC)C1 (centres undefined) | -6.88 |
| COC1COC2(CCN(C(=O)c3ccccc3F)CC2)C1 (centres undefined) | 62.9 |
| CSCC(C)(O)CNS(=O)(=O)Cc1ccc(F)cc1 (centres undefined) | 33.7 |
| CNC(=O)CN1CCO[C@H]2CN(CC3CCOC3)C[C@H]21 (some centres undefined) | 8.85 |
| COc1ccc(C(=O)NCCCNc2ncccn2)c(OC)c1 | 30.8 |
| CCn1cnc(NC(=O)NCC2CCS(=O)(=O)CC2)n1 | 4.12 |
| Cc1ccc(CN(CCCN2CCOCC2)Cc2cncn2C)o1 | 30.4 |
| Cc1cc(C)n(C2CCCN(C(=O)Cc3ccc(C#N)cc3)C2)n1 (centres undefined) | 29.7 |
| CCc1nnc(Nc2cccc(C3CCCN(CC(C)(C)C)C3)n2)s1 (centres undefined) | -34.6 |
| CN1C(=O)CO[C@H]2CN(C(=O)c3ccc4c(c3)CCCC4)C[C@@H]21 | -3 |
| Cc1nc(N2CCCC(OCc3ccccn3)C2)c2c(C)noc2n1 (centres undefined) | -4.21 |
| CCc1nc2n(n1)CC(NCc1nc(C)ccc1O)CC2 (centres undefined) | -15 |
| N#CCCCS(=O)(=O)N1CCC(CSc2ccccc2)C1 (centres undefined) | -18.7 |
| O=C1O[C@@H]2CN(c3ccccn3)C[C@@H]2N1CCCc1ccc(F)cc1 | 86.7 |
| Cc1ccc(CN2C[C@H](C(=O)N3CCCCO3)[C@@H]3CCO[C@@H]3C2)o1 | -12.1 |
| CO[C@H]1CN(C(=O)OC(C)(C)C)CC1NCc1ccoc1 (some centres undefined) | 66.5 |
| CN(C)C(CNC(=O)c1ccnc(-n2cncn2)c1)c1ccccc1 (centres undefined) | 9.34 |
| COC(=O)CN1Cc2cc3c(cc2NCCC1=O)OCO3 | 41.1 |
| Cc1cc(CN[C@@H](C)C(N)=O)c(C)s1 | 16.3 |
| CC(=O)N1CCCC(Cc2cnc(-n3ccnc3)cn2)C1 (centres undefined) | -33.4 |

| SMILES | INHIBITION [%] |
| --- | --- |
| CCn1cc(CN(C)S(=O)(=O)N2CCCC2c2ccco2)cn1 (centres undefined) | 32 |
| COc1ccc(CNc2c(N3CCN(C)CC3)c(=O)c2=O)cc1 | 31.8 |
| COc1ncccc1C(=O)N1CC[C@H]2C[C@H](c3ccncn3)O[C@@H]2C1 | 52 |
| CN(C(=O)Cc1ccc2c(c1)OCCO2)C1CCCC1 | -138 |
| O=C(Cn1nc(-c2ccc(F)cc2)oc1=O)NCc1ccncc1 | -6.79 |
| CNC(=O)CNC1CC2(CCN(c3ncccn3)CC2)c2ccccc21 (centres undefined) | 2.4 |
| c1ccc(-n2nc(CNC3CCc4ncnn4C3)c3c2CCC3)cc1 (centres undefined) | 33.25 |
| Nc1ccc(-c2cnc(C3CCCN3)cn2)cn1 (centres undefined) | -4.175 |
| COC(=O)c1cccc(C(=O)N2CCN(c3cc(Cl)ccc3C)CC2)n1 | 66.4 |
| CCN1CCC(CC(=O)NCCc2nc(C)cc(C)n2)CC1 | -26.1 |
| Cc1nc[nH]c1CN1CCCC12CCN(c1nc3ccccc3s1)CC2 | 76.6 |
| CC(C)c1noc(CS(=O)(=O)CC(=O)NCCOc2ccccc2)n1 | 61.5 |
| CCCc1nc(C)c(C(=O)Nc2cccc(C)n2)s1 | 1.45 |
| NCc1ccc(Oc2cccc(Cl)c2Cl)nc1 | 28.7 |
| NC1CCN(c2nccn3c(=O)[nH]nc23)CC1 | 48.2 |
| C/C=C(\C)CN1C[C@@H](NC(=O)c2ccc(O)c(Cl)c2)C[C@H]1C(=O)NCC | 22.4 |
| Cc1cc(CN2CC[C@H]3C(=O)N(c4cccnc4)CCO[C@H]3C2)no1 | 53.2 |
| O=C(O)c1c(-c2cccnc2)ncc2c1CCN(Cc1ccccn1)C2 | -33.9 |
| Cc1csc(C2CCCCN2C(=O)c2cc(C3CC3)[nH]n2)n1 (centres undefined) | 13.6 |
| CCN(Cc1noc(CC(C)C)n1)Cc1ccccc1OCC(=O)O | 11.8 |
| CCOCC1CN(c2ncccn2)Cc2cnn(CC3CCOCC3)c21 (centres undefined) | 22.5 |
| COc1cc(CN2C[C@@H]3CNC(=O)[C@H](C)[C@@H]3C2)cc(OC)c1 | -24.5 |

| SMILES | INHIBITION [%] |
| --- | --- |
| CCC(Nc1nc(CCN)nc2ccccc12)c1cccs1 (centres undefined) | 51.1 |
| COc1ccc(CCC(=O)N(C(C)C)C2CCOCC2)cc1 | -42.1 |
| CCN(CC)C(=O)[C@@H]1C[C@H](n2cc(-c3ccccn3)nn2)CN1 | 34 |
| Cc1cnc(C(=O)N2CCC3(CC2)C(=O)NCCN3CC(C)C)cn1 | 26.5 |
| O=C(CCc1cc2n(n1)CCN(Cc1ccncc1)C2)N1CCCC1 | 33.5 |
| Cc1noc(C[C@@H]2COC[C@H]3CN(S(=O)(=O)C4CC4)C[C@@H]23)n1 | 24.9 |
| CCCC(NC(=O)c1cc(C)c(F)cc1F)c1nnn[nH]1 (centres undefined) | 58.5 |
| CCN1CC(CN(C)Cc2nc(-c3cccc(Cl)c3)oc2C)CC1=O (centres undefined) | 29.8 |
| COCC(=O)NCCc1nc(N(C)C)ncc1-c1ccncc1 | 14.325 |
| CN(C)C(=O)CN1C[C@H]2CCN(Cc3ccccc3)CC[C@H]2S1(=O)=O | 60.3 |
| COCCNc1cccc(C2CCCN2)n1 (centres undefined) | -31 |
| Cc1csc(CN2C[C@@H]3CN(CC4CCOCC4)CCO[C@@H]3C2)n1 | 47.5 |
| O=C(c1cc[nH]n1)N1CCCC1c1cnccn1 (centres undefined) | 31.6 |
| O=C(NC1CC1)c1cc(Sc2ncccn2)ccn1 | -17.1 |
| O=C(CN1CC(c2ccccc2)CC1=O)NCc1cc2n(n1)CCNC2 (centres undefined) | 17.3 |
| CN1C(=O)CCC12CCCN(C(=O)c1ccncc1F)C2 (centres undefined) | -12.2 |
| CC(C)c1noc(CN2CCC(c3ccnn3CCO)CC2)n1 | -24.2 |
| COc1ccc(C(CNC(=O)Nc2cc(C)nn2C)N(C)C)cc1 (centres undefined) | 9.383 |
| Cc1nnc(NC(=O)C2CSCN2C(=O)C2CCCC2)s1 (centres undefined) | 25.4 |
| CC(C)NC(=O)c1ccc2nnc(C3CN(C)CCN3C)n2c1 (centres undefined) | -37.9 |
| COCC1CN(C(=O)c2cccs2)Cc2nccn2C1 (centres undefined) | 67.5 |
| CS(=O)(=O)N1CC[C@H]2OCC[C@@]2(C(=O)NCC2CC2)C1 | 42.1 |

| SMILES | INHIBITION [%] |
| --- | --- |
| CC(c1ccc(F)cc1F)N1CCN(CCC(=O)O)CC1 (centres undefined) | -17.7 |
| COCCN(Cc1ccoc1)S(=O)(=O)c1ccc(OC)c(Cl)c1 | 25.4 |
| Cc1nccn1-c1ccc(C(C)NCc2cc[nH]n2)cc1 (centres undefined) | 50.8 |
| COc1cc(C2CC(=O)Nc3c2nc2n3CCCC2)cc2c1OCO2 (centres undefined) | 34 |
| COCCn1cnnc1CNc1cc(C)nc2c(C)c(C)nn12 | 15.5 |
| CS(=O)(=O)c1ccccc1C(=O)NCC1Cc2ccccc2O1 (centres undefined) | -9.76 |
| Cc1nc(-c2ccc(C(=O)O)cc2)cc(C2CCN(C(C)C)CC2)n1 | 26.3 |
| COc1cccc(OCC2CCCN(C(=O)c3cc(C)n[nH]3)C2)c1 (centres undefined) | 10.5 |
| CC(=O)N1CCc2c(nc(N(C)C)nc2NC(C)Cc2cccs2)C1 (centres undefined) | 78.6 |
| Cc1ncnc2c1CCN(Cc1ccccn1)CC2 | -64.8 |
| COc1ccc(-c2cc(C(=O)NCCn3ccnc3)n(C)n2)cc1 | -5.8 |
| Cc1cnc(C)c(N2CCCC(C/C=C/c3ccccc3)(C(=O)O)C2)n1 (centres undefined) | 27.9 |
| O=S(=O)(CC1CCOCC1)NCc1ncc(-c2ccccc2)o1 | 40.6 |
| CCCc1nc(CNC(=O)Cc2csc(C)n2)cs1 | 9.35 |
| Cc1ccc(CNC(=O)Cc2c(C)nc3c(c2C)c(=O)[nH]n3C)cc1 | 29.4 |
| COC1(CNC(=O)c2ccsc2)CCSC1 (centres undefined) | 5.91 |
| COc1ccc(CN2CCc3c(nc(-c4ccccn4)[nH]c3=O)C2)cc1 | -11.7 |
| COc1cc(CNC(C)Cn2cccn2)cc(OC)c1OC (centres undefined) | 36.4 |
| O=C(CC(F)(F)F)N1C[C@@H]2CC[C@H]1CN(Cc1ccccc1)C2 | -8.47 |
| CCN1CC(CN(C)Cc2nc(-c3ccc(F)cc3)oc2C)CC1=O (centres undefined) | 34.2 |
| CN1C(=O)C(C)(C)COc2cc(NS(=O)(=O)c3ccccc3F)ccc21 | 22.3 |
| CCN1CCC2(CC1)CC(NC(=O)N(C)C)c1cc(C)ccc12 (centres undefined) | 12.2 |

| SMILES | INHIBITION [%] |
| --- | --- |
| COC(=O)NCC(=O)N1CCCn2nc(CN3CC[C@H](F)C3)cc2C1 | 59.1 |
| Cc1cc(=O)n(CC(=O)NC(C)C)c(Nc2ccc(F)c(C)c2)n1 | 64.2 |
| Cc1noc(-c2ccc(N(C)Cc3cccnc3)nc2)n1 | 28.7 |
| Cc1ccc(-c2cc(C(=O)NCCC3=CCCCC3)[nH]n2)o1 | 49.9 |
| O=C(c1cc(Br)ccc1Cl)N1CCN(Cc2ccco2)CC1 | 36.9 |
| Cn1ncc2c(N[C@@H]3CS(=O)(=O)C[C@H]3O)nc(C(C)(C)C)nc21 | 54.4 |
| Nc1nc(N)c2c(n1)OC1(CCN(C(=O)CC3CCCNC3)CC1)C2 (centres undefined) | 27.1 |
| O=C1NCc2ccccc2CC12CCN(Cc1c(F)cccc1Cl)C2 (centres undefined) | -9.73 |
| Cc1nc(CN2CCN(C(=O)CCc3cccnc3)CC2)no1 | 65.2 |
| CC(NCC(F)(F)F)c1ccc(S(C)(=O)=O)c(F)c1 (centres undefined) | -45.3 |
| Cc1noc(C)c1-c1cccc(C2CCN(CC(=O)N(C)C)CC2)n1 | 8 |
| CC(=O)c1ccc(C(=O)N2C[C@H]3CC[C@@H](C2)N(Cc2ccccc2)C3)s1 | -52.1 |
| CCc1nc(C2CCCN2Cc2cc(C)nc3ccccc23)no1 (centres undefined) | 60.75 |
| Cc1cc(F)ccc1N1CCC(N2C[C@@H](CN(C)C)[C@@H](CO)C2)CC1 | 38 |
| COc1ccc(CN2CCSCC2)c(OC)c1 | 33.1 |
| CSc1cccc(CN(C)C(=O)Cn2ncc(N3CCCC3)cc2=O)c1 | 25.1 |
| COC(=O)c1ccc(N2CCN(C(=O)c3ccco3)C(C)C2)cc1 (centres undefined) | -34 |
| COc1ncccc1NC(=O)c1[nH]nc(C(C)C)c1Br | -41.6 |
| CN1CCN(S(=O)(=O)c2cccc(F)c2)Cc2cccnc21 | 65.7 |
| O=C(Cc1ccccn1)N1CCN2C[C@H](Oc3cncnc3)C[C@H]2C1 | 67.2 |
| Cc1nc(CN2CC[C@@H]3O[C@@H](C(=O)N4CCOCC4)C[C@@H]32)cs1 | 30.9 |
